Experimental findings from PubChem BioAssay are described below.

Activity calls are given as the source filed them.

Test [1] is described as follows: E. coli DRC41 culture turbidity changes, primary screen, E. coli filamentation inducer project, strain DRC41, OD650, 48 h (AID 1152).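 Also: E. coli MC1000 strain DRC41 lacking acrAB efflux pump and sulA.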 The note with it: E. coli DRC41 (acrAB sulA), higher = more signal, called active from +8 up or from −8 down.
Test [2] can be described thus: small-molecule binders of probe aLefty1, primary screen, biochemical, small-molecule microarray, 635/667 nm fluorescence (AID 1153).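 Also: score merges spot fluorescence with signal-to-noise ratio from the scanned slide images.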 The note with it: higher = more signal.
The nature of test [3]: PSAC antagonists in infected red cells, primary screen, cell-based, P. falciparum Indochina, OD700, 1 h (AID 1154). The note with it: P. falciparum Indochina infected RBC osmotic lysis, higher = more signal, called active from +8 up or from −8 down.
A short description of test [4]: PSAC antagonists in infected red cells, primary screen, cell-based, P. falciparum Indochina, OD700, 2 h (AID 1155).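 Also: lysis reports solute entry through the parasite surface anion channel PSAC; channel blockers reduce lysis of infected cells.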 The note with it: P. falciparum Indochina infected erythrocytes, osmotic lysis OD700; higher = more signal, called active from +8 up or from −8 down.
The nature of test [5]: osmotic lysis modulators in infected erythrocytes, primary screen, PSAC antagonist project, cell-based, P. falciparum Indochina, OD700, 3 h (AID 1156). The note with it: higher = more signal, called active from +8 up or from −8 down.
Test [6] can be described thus: PSAC antagonists in infected red cells, primary screen, cell-based, P. falciparum Indochina, OD700, 18 h (AID 1157). The note with it: P. falciparum Indochina infected erythrocytes, osmotic lysis OD700, 18 h; higher = more signal, called active from +8 up or from −8 down.
Test [7] in a line: modulators of S6 phosphorylation in cells, primary screen, cell-based, A549, cytoblot, luminescence, serum-stimulated (AID 1158).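 Also: serum-stimulated A549 lung adenocarcinoma cells; signal is phosphorylated S6 detected by cytoblot immunostaining with HRP secondary.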 The note with it: A549 phospho-S6 cytoblot, 5 h, higher = more signal.
In test [8] the target is NADPH oxidase 2 (Homo sapiens) (UniProt P04839). Description: NOX2-dependent H2O2 signal modulators, primary screen, NOX inhibitor project, cell-based, HEK293-NOX2, PMA-stimulated, Amplex Red fluorescence (AID 1159). Also: test concentration not given here. The note with it: 45 min, higher = more signal, called active from +8 up or from −8 down.
NADPH oxidase 2 (Homo sapiens), sequence (P04839 whole entry, looked up): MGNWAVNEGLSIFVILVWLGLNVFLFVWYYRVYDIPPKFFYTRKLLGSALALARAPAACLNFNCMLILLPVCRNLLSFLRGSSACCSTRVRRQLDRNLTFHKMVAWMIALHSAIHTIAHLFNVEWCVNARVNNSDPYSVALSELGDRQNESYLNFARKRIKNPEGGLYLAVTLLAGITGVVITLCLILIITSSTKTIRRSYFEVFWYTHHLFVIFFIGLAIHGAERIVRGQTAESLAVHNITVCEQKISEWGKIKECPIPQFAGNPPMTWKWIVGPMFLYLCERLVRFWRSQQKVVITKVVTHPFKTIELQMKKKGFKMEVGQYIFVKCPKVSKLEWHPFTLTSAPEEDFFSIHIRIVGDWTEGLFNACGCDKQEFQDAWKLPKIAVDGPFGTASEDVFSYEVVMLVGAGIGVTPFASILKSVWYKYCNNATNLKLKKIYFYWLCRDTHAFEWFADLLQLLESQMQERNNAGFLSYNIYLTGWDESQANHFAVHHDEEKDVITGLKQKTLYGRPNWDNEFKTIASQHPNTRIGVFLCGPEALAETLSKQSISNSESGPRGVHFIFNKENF
Test [9] has as its target NADPH oxidase 4 (Homo sapiens) (UniProt Q9NPH5). Description: NOX4-dependent H2O2 signal modulators, primary screen, NOX inhibitor project, cell-based, HEK293-NOX4, tetracycline-induced, Amplex Red fluorescence (AID 1160). The note with it: 45 min, higher = more signal, called active from +8 up or from −8 down.
Test [10] concerns the target NADPH oxidase 5 (Homo sapiens) (UniProt Q96PH1). The experiment in a line: NOX5-dependent H2O2 signal modulators, primary screen, NOX inhibitor project, cell-based, HEK293-NOX5, Amplex Red fluorescence (AID 1161). The note with it: HEK293-NOX5, ionomycin, 45 min, higher = more signal.

NADPH oxidase 5 (Homo sapiens), sequence (Q96PH1 whole entry, looked up): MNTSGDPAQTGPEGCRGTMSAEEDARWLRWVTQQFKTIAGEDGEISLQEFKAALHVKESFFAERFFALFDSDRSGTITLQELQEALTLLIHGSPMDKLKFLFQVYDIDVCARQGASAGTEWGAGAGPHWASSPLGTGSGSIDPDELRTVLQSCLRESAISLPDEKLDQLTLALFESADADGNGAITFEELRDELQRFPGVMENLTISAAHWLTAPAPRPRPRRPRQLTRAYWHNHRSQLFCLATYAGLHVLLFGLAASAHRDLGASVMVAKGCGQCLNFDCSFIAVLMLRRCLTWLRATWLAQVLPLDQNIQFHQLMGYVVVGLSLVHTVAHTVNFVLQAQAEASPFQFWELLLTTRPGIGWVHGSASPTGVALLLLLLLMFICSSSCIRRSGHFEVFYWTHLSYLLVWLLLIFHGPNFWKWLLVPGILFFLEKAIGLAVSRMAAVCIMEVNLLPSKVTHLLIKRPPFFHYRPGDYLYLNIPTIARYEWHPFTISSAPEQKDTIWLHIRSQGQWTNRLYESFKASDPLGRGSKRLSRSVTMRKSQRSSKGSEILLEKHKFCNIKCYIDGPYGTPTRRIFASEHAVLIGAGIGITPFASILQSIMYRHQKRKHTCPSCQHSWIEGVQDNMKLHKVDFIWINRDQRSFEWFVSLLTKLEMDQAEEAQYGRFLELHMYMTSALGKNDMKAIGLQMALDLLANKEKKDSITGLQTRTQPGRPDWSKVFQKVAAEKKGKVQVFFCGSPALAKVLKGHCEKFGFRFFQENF
NADPH oxidase 4 (Homo sapiens), sequence (Q9NPH5 whole entry, looked up): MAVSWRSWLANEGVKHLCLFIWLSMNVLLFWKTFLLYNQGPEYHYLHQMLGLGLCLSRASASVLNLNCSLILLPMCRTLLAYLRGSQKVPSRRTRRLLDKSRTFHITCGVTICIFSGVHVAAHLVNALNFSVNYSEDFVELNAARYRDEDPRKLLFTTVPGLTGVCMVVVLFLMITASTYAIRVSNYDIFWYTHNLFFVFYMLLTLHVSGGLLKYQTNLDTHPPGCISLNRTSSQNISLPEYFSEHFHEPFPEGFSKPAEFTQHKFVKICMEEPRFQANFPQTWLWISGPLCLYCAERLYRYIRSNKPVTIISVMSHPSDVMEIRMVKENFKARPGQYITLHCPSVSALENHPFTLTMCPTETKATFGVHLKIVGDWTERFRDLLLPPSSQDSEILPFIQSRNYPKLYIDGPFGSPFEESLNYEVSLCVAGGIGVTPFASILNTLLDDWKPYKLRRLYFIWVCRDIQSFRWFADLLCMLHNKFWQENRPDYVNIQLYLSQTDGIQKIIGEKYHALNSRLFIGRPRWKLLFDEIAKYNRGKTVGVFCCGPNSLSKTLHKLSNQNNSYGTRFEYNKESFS

Take `C[C@]1(C(=O)NCCN2CCOCC2)c2ccccc2C(=O)N(Cc2ccc(OC(F)(F)F)cc2)[C@H]1c1ccc(CO)cc1`: the z-score in test [1] was 0.0793 (inactive); in test [3], 6.9 (inactive); in test [4], 0.621 (inactive); in [5], 3.05 (inactive); in test [6] it was 0.327 (inactive); in [7], -0.173. Also, the z-score in [8] was 0.752 (inactive); in test [9], 1.19 (inactive); in [10], 0.0149. In addition, in test [2], the composite z-score was -0.0523.

Turning to `CN(C)C(=O)[C@]1(CCC(=O)OC(C)(C)C)N=C(c2ccc(OCCCO)cc2)O[C@@H]1c1ccccc1`, the z-score in test [1] is 0.94 (inactive); in test [3], 22.5 (active); in test [4] it was 6.32 (inactive); in [5], -0.0962 (inactive); in [6], 0.84 (inactive); in test [7] it was -0.408. The z-score is 1.24 (inactive) in test [8], 0.419 (inactive) in test [9] and -0.229 in [10]. This molecule also had a composite z-score in test [2] of 0.217.

As to `C=CCN1Cc2ccccc2C[C@@]2(N=C(c3ccc(OCCCO)cc3)O[C@H]2c2ccccc2)C1=O`, the z-score is 0.404 (inactive) in test [1]; 28.1 (active) in test [3]; 23.6 (active) in test [4]; 2.55 (inactive) in test [5]; 5.74 (inactive) in test [6]; 0.624 in [7]. Besides, the z-score is -5.76 (inactive) in [8], -0.323 (inactive) in [9] and -3.72 in [10]. Moreover, in test [2], the composite z-score came to 0.57.

Consider `CN1C(=O)[C@@]2(CCS(=O)(=O)c3ccccc3)N=C(c3ccc(OCCCO)cc3)O[C@H]2c2ccccc21`, for which the z-score is 0.583 (inactive) in test [1]; 30.1 (active) in [3]; 23.3 (active) in test [4]; 0.141 (inactive) in test [5]; 0.914 (inactive) in test [6]; 0.836 in test [7]. In addition, the z-score is -2.59 (inactive) in test [8], 0.479 (inactive) in [9] and -0.917 in [10]. For the same molecule, the composite z-score in [2] was -0.0003.

For the molecule `CC(C)OC(=O)CC(=O)CC(O)c1cccc(C#N)c1` (stereo not given), the z-score in [1] was 1.27 (inactive); in [3], 1.65 (inactive); in test [4], -0.261 (inactive); in test [5], -1.36 (inactive); in test [6], -1.2 (inactive); in test [7], 1.29. The z-score was 0.247 (inactive) in test [8], 0.89 (inactive) in test [9] and -0.0191 in test [10]. The molecule further registered a composite z-score in test [2] of 0.273.

On to `CN1C(=O)C2C=CC(C(O)c3c(F)cccc3Cl)N(Nc3ccccc3)C2C1=O` (stereo not given), for which the z-score in test [1] is -1.32 (inactive); in test [3] it was 0.32 (inactive); in test [4], 0.733 (inactive); in test [5], -0.108 (inactive); in test [6] it was 1.12 (inactive); in test [7] it was -0.809. Moreover, the z-score in test [8] was -2.08 (inactive); in test [9], -4.96 (inactive); in test [10], -2.51. In test [2], this molecule yielded a composite z-score of 0.277.

`C=CCN1C(=O)[C@@]2(O[C@@H](CCO)[C@H]([Si](C)(C)c3ccc(OC)cc3)[C@H]2C)c2cc(N3C(=O)c4ccccc4Oc4ccccc43)ccc21`: the z-score is 1.88 (inactive) in test [1]; 24.4 (active) in [3]; 8.39 (active) in test [4]; 0.332 (inactive) in test [5]; 2.07 (inactive) in test [6]; 0.502 in test [7]. In addition, the z-score in test [8] is -0.946 (inactive); in [9], 0.757 (inactive); in test [10], -0.54. This molecule also displayed a composite z-score in [2] of -0.147.

With `O=C1OCC=C[C@H]2OC34C=CCN(Cn5nnc6ccccc65)C(=O)[C@H]3N(CCCCCCO)C(=O)[C@@H]4[C@@H]12` (stereo not given in full), the z-score in test [1] is -0.169 (inactive); in [3] it was 1.99 (inactive); in [4] it was 0.89 (inactive); in [5], 1.15 (inactive); in test [6], 0.648 (inactive); in test [7], -0.394. The z-score in [8] was 1.77 (inactive); in test [9], -0.17 (inactive); in test [10], 2.24. In addition, the composite z-score in test [2] turned out to be 0.32.

For `CCCCC(CC)C(O)C1C=CC2C(=O)N(c3ccccc3)C(=O)C2N1Nc1ccc([N+](=O)[O-])cc1` (stereo not given), the z-score is -0.999 (inactive) in test [1]; 3.19 (inactive) in [3]; 0.724 (inactive) in [4]; 0.369 (inactive) in test [5]; 0.487 (inactive) in [6]; -0.429 in test [7]. In addition, the results for the z-score in test [8], in test [9] and in test [10] were -0.441 (inactive), -1.6 (inactive) and -1.33, respectively. The composite z-score in test [2] stood at 0.602.

Consider `C=CC1c2cc(O)c(OC)cc2CCN1Cc1sc2ccccc2c1Cl` (stereo not given), for which the z-score is -1.38 (inactive) in test [1]; 17.9 (active) in [3]; 5.17 (inactive) in [4]; -0.604 (inactive) in [5]; 1.41 (inactive) in test [6]; -0.248 in test [7]. Also, the z-score in [8] is -4.21 (inactive); in test [9] it was -2.48 (inactive); in test [10] it was -2.08. This molecule yielded a composite z-score in test [2] of 0.268.
